Results: PubChem BioAssay
Active and inactive are the calls of the source. Unless noted, no rule for the calls is given here.

Tests used:
[1] = system: Wnt5a (protein binding on small-molecule microarray); test: Wnt5a binders on small-molecule microarray, primary screen, biophysical, 635/667 nm fluorescence (AID 1142); conditions: 635 nm fluorescence, higher = more signal;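 also: fluorescence read at 667 nm with signal to noise per printed feature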
[2] = cell viability in Huh7 cells, primary screen, cytotoxicity control for HCV replication inhibitor project, CellTiter-Glo luminescence, basal, 48 h (AID 1143); conditions: Huh7 HCV replicon, higher = more signal, called active from +8 up or from −8 down;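 also: Huh7 hepatoma cells carrying a hepatitis C replication reporter with no stimulus; test concentration not given here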
[3] = P. aeruginosa biofilm formation inhibitors, primary screen, PAO1 strain, BacTiter-Glo luminescence, LB-PBS (AID 1144); conditions: 12 h, higher = more signal
[4] = CREB reporter modulators without forskolin, primary screen, cell-based, PC12, CRE-LacZ reporter, unstimulated (AID 1145); conditions: no forskolin, luminescence, 4.5 h, higher = more signal, called active from +8 up or from −8 down
[5] = CREB reporter modulators under forskolin, primary screen, cell-based, PC12, CRE-LacZ reporter, forskolin-stimulated (AID 1146); conditions: luminescence, 4.5 h, higher = more signal, called active from +8 up or from −8 down;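 also: PC12 cells with 6xCRE LacZ reporter stimulated by forskolin 10 µM; beta-galactosidase reporter signal reflecting CREB driven transcription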
[6] = target: Streptavidin (Streptomyces avidinii) (UniProt P22629); test: streptavidin binders on small-molecule microarray, primary screen, artefact control for SMM compound annotation, biophysical, 635/667 nm fluorescence (AID 1147); conditions: streptavidin binding, higher = more signal;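 also: signal reflects streptavidin binding to arrayed compounds as a control protein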
Chain of Streptavidin (Streptomyces avidinii) (P22629 whole entry, looked up): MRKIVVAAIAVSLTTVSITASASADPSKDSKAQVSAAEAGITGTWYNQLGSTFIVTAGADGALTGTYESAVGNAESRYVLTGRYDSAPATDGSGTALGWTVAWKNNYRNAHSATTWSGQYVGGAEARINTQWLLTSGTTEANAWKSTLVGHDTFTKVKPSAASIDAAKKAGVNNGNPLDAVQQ

[7] = small-molecule binders of probe aInhba, primary screen, biochemical, small-molecule microarray, 635/667 nm fluorescence (AID 1148); conditions: higher = more signal;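 also: score merges 667nm spot fluorescence with signal-to-noise for antibody binding to printed compounds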
Torsin-1A (Homo sapiens) [8] = target: Torsin-1A (Homo sapiens) (UniProt O14656); test: torsin A binders from cell lysate, primary screen, small-molecule microarray, wild-type, 635/667 nm (AID 1149); conditions: COS7 hTOR1A-WT lysate, 635 nm fluorescence, higher = more signal
Chain of Torsin-1A (Homo sapiens) (O14656 whole entry, looked up): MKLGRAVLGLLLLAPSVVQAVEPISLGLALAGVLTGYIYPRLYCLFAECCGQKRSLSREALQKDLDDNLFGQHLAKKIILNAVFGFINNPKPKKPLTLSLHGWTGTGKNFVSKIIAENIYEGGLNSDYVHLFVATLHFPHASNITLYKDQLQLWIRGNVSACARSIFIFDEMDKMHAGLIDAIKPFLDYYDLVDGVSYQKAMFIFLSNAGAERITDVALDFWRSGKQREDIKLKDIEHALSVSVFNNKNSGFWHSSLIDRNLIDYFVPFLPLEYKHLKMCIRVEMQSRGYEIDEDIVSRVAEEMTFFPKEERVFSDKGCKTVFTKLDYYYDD

Torsin-1A (Homo sapiens) [9] = target: Torsin-1A (Homo sapiens) (UniProt O14656); test: small-molecule binders of mutant TOR1A in lysate, primary screen, cell lysate, small-molecule microarray, COS7 lysate, 635/667 nm fluorescence (AID 1150); conditions: COS7 hTOR1A mutant lysate, 635 nm fluorescence, higher = more signal;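 also: score pools 667 nm emission and signal to noise measuring lysate protein binding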
[10] = system: Sonic hedgehog protein (Shh); test: small-molecule binders of Shh protein, primary screen, biochemical, small-molecule microarray, 635/667 nm fluorescence (AID 1151); conditions: small-molecule microarray binding, 635 nm fluorescence; higher = more signal;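 also: Shh protein binding to compounds spotted on small-molecule microarray slides; score combines spot fluorescence intensity with signal-to-noise across triplicate slides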
[11] = E. coli DRC41 culture turbidity changes, primary screen, E. coli filamentation inducer project, strain DRC41, OD650, 48 h (AID 1152);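 also: E. coli MC1000 strain DRC41 lacking acrAB efflux pump and sulA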; conditions: E. coli DRC41 (acrAB sulA), higher = more signal, called active from +8 up or from −8 down
[12] = small-molecule binders of probe aLefty1, primary screen, biochemical, small-molecule microarray, 635/667 nm fluorescence (AID 1153); conditions: higher = more signal;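 also: score merges spot fluorescence with signal-to-noise ratio from the scanned slide images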
[13] = PSAC antagonists in infected red cells, primary screen, cell-based, P. falciparum Indochina, OD700, 1 h (AID 1154); conditions: P. falciparum Indochina infected RBC osmotic lysis, higher = more signal, called active from +8 up or from −8 down
[14] = PSAC antagonists in infected red cells, primary screen, cell-based, P. falciparum Indochina, OD700, 2 h (AID 1155);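 also: lysis reports solute entry through the parasite surface anion channel PSAC; channel blockers reduce lysis of infected cells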; conditions: P. falciparum Indochina infected erythrocytes, osmotic lysis OD700; higher = more signal, called active from +8 up or from −8 down
[15] = osmotic lysis modulators in infected erythrocytes, primary screen, PSAC antagonist project, cell-based, P. falciparum Indochina, OD700, 3 h (AID 1156); conditions: higher = more signal, called active from +8 up or from −8 down
[16] = PSAC antagonists in infected red cells, primary screen, cell-based, P. falciparum Indochina, OD700, 18 h (AID 1157); conditions: P. falciparum Indochina infected erythrocytes, osmotic lysis OD700, 18 h; higher = more signal, called active from +8 up or from −8 down
[17] = modulators of S6 phosphorylation in cells, primary screen, cell-based, A549, cytoblot, luminescence, serum-stimulated (AID 1158); conditions: A549 phospho-S6 cytoblot, 5 h, higher = more signal;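 also: serum-stimulated A549 lung adenocarcinoma cells; signal is phosphorylated S6 detected by cytoblot immunostaining with HRP secondary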
[18] = target: NADPH oxidase 2 (Homo sapiens) (UniProt P04839); test: NOX2-dependent H2O2 signal modulators, primary screen, NOX inhibitor project, cell-based, HEK293-NOX2, PMA-stimulated, Amplex Red fluorescence (AID 1159); conditions: 45 min, higher = more signal, called active from +8 up or from −8 down; also: test concentration not given here
Chain of NADPH oxidase 2 (Homo sapiens) (P04839 whole entry, looked up): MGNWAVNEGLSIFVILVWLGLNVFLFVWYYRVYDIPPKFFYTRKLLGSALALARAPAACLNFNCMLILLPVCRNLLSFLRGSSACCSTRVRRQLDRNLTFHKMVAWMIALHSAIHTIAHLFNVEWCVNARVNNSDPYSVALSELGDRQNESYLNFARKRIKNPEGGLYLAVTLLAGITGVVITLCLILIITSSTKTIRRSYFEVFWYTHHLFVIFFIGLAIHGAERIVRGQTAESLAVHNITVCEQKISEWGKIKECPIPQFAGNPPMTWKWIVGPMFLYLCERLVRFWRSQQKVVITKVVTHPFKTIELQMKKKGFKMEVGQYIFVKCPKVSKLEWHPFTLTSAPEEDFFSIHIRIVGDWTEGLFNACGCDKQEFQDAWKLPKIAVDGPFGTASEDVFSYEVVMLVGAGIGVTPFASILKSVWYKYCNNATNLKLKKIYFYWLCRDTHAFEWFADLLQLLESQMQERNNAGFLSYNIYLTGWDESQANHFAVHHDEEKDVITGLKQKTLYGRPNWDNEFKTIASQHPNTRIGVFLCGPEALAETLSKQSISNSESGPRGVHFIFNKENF

[19] = target: NADPH oxidase 4 (Homo sapiens) (UniProt Q9NPH5); test: NOX4-dependent H2O2 signal modulators, primary screen, NOX inhibitor project, cell-based, HEK293-NOX4, tetracycline-induced, Amplex Red fluorescence (AID 1160); conditions: 45 min, higher = more signal, called active from +8 up or from −8 down
Chain of NADPH oxidase 4 (Homo sapiens) (Q9NPH5 whole entry, looked up): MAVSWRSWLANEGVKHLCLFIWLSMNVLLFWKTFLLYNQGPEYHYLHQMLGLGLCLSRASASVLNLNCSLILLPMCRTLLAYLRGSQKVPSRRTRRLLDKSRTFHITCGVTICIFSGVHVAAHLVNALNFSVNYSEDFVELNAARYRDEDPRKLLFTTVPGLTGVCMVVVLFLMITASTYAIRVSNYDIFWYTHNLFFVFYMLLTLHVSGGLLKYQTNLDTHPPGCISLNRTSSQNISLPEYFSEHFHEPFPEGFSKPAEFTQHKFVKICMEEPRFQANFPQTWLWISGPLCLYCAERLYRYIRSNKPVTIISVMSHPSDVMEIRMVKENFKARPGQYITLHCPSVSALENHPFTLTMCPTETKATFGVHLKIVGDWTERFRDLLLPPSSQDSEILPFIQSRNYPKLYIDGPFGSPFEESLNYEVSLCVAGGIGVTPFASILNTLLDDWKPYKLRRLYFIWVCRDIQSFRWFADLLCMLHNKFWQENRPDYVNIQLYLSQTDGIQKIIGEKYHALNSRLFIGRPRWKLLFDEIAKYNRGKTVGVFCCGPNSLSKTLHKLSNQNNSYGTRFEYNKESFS

[20] = target: NADPH oxidase 5 (Homo sapiens) (UniProt Q96PH1); test: NOX5-dependent H2O2 signal modulators, primary screen, NOX inhibitor project, cell-based, HEK293-NOX5, Amplex Red fluorescence (AID 1161); conditions: HEK293-NOX5, ionomycin, 45 min, higher = more signal
Chain of NADPH oxidase 5 (Homo sapiens) (Q96PH1 whole entry, looked up): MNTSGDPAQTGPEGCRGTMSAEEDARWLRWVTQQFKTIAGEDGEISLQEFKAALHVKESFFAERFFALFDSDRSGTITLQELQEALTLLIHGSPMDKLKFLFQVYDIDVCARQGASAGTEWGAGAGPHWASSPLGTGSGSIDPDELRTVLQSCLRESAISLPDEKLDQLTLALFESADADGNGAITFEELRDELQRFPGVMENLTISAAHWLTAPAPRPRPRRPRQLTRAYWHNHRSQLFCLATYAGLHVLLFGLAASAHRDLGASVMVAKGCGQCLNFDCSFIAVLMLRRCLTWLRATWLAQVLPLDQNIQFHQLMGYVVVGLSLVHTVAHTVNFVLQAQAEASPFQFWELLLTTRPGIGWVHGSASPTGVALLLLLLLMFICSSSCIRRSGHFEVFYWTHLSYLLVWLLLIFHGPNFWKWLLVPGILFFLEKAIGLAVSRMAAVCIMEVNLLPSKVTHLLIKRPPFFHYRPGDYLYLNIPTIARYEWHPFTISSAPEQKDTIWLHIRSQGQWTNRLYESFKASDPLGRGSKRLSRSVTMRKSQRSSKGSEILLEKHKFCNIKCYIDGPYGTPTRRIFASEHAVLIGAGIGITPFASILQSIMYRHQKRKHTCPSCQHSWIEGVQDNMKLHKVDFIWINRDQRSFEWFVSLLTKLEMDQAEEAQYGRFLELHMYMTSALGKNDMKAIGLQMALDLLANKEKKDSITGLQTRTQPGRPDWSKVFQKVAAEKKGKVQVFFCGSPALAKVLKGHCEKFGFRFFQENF

SMILES	composite z-score [1]	z-score [2]	z-score [3]	z-score [4]	z-score [5]	composite z-score [6]	composite z-score [7]	composite z-score (Torsin-1A (Homo sapiens) [8])	composite z-score (Torsin-1A (Homo sapiens) [9])	composite z-score [10]	z-score [11]	composite z-score [12]	z-score [13]	z-score [14]	z-score [15]	z-score [16]	z-score [17]	z-score [18]	z-score [19]	z-score [20]
COCCOC(=O)N1C(=O)[C@@]2(c3cc(C#CCCO)ccc31)[C@H](c1ccc(OCCO)cc1)N1[C@H](c3ccccc3)[C@H](c3ccccc3)OC(=O)[C@H]1[C@@H]2C(=O)N1CCc2cc(OC)c(OC)cc2C1	0.359	-0.415 (inactive)	-0.66 (inactive)	-0.231 (inactive)	-0.196 (inactive)	0.402	0.153	0.637	0.748	1.37	0.526 (inactive)	0.777	3.2 (inactive)	1.67 (inactive)	0.226 (inactive)	1.1 (inactive)	-0.354	0.898 (inactive)	1.01 (inactive)	1.23
CC(C)N1CC=CC23O[C@@H]4C=CCOC(=O)[C@@H]4[C@H]2C(=O)N(CCCCCCO)[C@@H]3C1=O (stereo not given in full)	-0.301	-0.0015 (inactive)	-0.839 (inactive)	-0.627 (inactive)	-0.421 (inactive)	-0.665	-0.097	-2.54	-0.976	1.08	0.864 (inactive)	-0.184	0.855 (inactive)	0.619 (inactive)	0.343 (inactive)	0.65 (inactive)	-0.0596	0.936 (inactive)	-0.482 (inactive)	1.26
C=CCN1C(=O)[C@@]2(O[C@@H](CCn3cc([C@H](O)c4ccccc4)nn3)[C@H]([Si](C)(C)c3ccc(OC)cc3)[C@H]2C)c2cc(NC(=O)c3ccc(OC)cc3)ccc21	0.192	-3.14 (inactive)	-0.527 (inactive)	3.97 (inactive)	0.35 (inactive)	0.429	-0.128	-0.0041	-0.0819	1.32	0.55 (inactive)	-0.0016	6.81 (inactive)	1.77 (inactive)	1.39 (inactive)	1.38 (inactive)	0.689	0.106 (inactive)	0.863 (inactive)	0.583
C=CCC(OC(C)=O)[C@@H]1[C@@H](N(Cc2cc3ccccc3o2)C(=O)Cc2ccc(OC)cc2)c2cc(OCCCO)ccc2N1C(=O)c1ccc(-c2ccccc2)cc1 (stereo not given in full)	0.0628	-0.279 (inactive)	-0.866 (inactive)	2.47 (inactive)	-0.362 (inactive)	0.215	0.105	0.176	0.262	0.0275	1.26 (inactive)	0.143	2.1 (inactive)	0.0881 (inactive)	0.821 (inactive)	0.432 (inactive)	0.78	0.125 (inactive)	-0.964 (inactive)	1.56
COc1ccc(C#Cc2ccc3c(c2)[C@]2(C(=O)N3)[C@H](C(N)=O)[C@H]3C(=O)O[C@H](c4ccccc4)[C@H](c4ccccc4)N3[C@@H]2c2ccc(O)cc2)cc1	0.138	-4.69 (inactive)	-0.755 (inactive)	-0.465 (inactive)	-0.332 (inactive)	0.214	-0.128	0.369	1.03	0.794	-0.203 (inactive)	-0.131	3.46 (inactive)	1.63 (inactive)	0.0128 (inactive)	1.23 (inactive)	0.0535	0.945 (inactive)	0.346 (inactive)	-1.04
O=c1c2ccc(Br)cc2nc(-c2ccccc2)n1Cc1cccc(O)c1	0.153	-0.913 (inactive)	0.32 (inactive)	0.272 (inactive)	-1.17 (inactive)	0.669	0.229	1.45	1.88	0.332	0.421 (inactive)	0.748	15.7 (active)	3.45 (inactive)	0.386 (inactive)	1.73 (inactive)	-0.404	-1.84 (inactive)	-1.05 (inactive)	-1.99
O=C1c2ccccc2[C@](Cc2ccccc2I)(C(=O)NCC(F)(F)F)[C@H](c2ccc(CO)cc2)N1Cc1ccccc1	-0.134	-0.396 (inactive)	0.144 (inactive)	0.272 (inactive)	2.76 (inactive)	1	0.098	-0.661	0.341	0.46	0.131 (inactive)	-0.229	2.39 (inactive)	0.111 (inactive)	0.369 (inactive)	0.278 (inactive)	-0.261	0.738 (inactive)	-0.16 (inactive)	1.14
C=C[C@H](C)[C@H](OC(=O)Nc1ccc(SC)cc1)c1ccc(O)c2ccccc12	0.081	-4.25 (inactive)	-0.0275 (inactive)	0.0172 (inactive)	4.5 (inactive)	-0.635	-0.154	-0.252	-0.0104	0.73	-1.61 (inactive)	-1.01	28.9 (active)	10.2 (active)	2.13 (inactive)	0.867 (inactive)	0.451	-5.46 (inactive)	-0.825 (inactive)	1.76
C[N+](C)(C)CCCC[C@@H]1NC(=O)[C@@H]2C[C@H](C(=O)O)[C@H](c3cccc(OCCO)c3)N2C1=O	-0.0257	-0.63 (inactive)	-0.773 (inactive)	-0.671 (inactive)	-0.471 (inactive)	-1.01	-0.179	0.405	0.171	0.976	1.03 (inactive)	-0.286	2.2 (inactive)	0.157 (inactive)	-1.84 (inactive)	0.276 (inactive)	1.44	1.83 (inactive)	0.877 (inactive)	1.01
